Screening data from PubChem BioAssay.
aSyn UTR act: Activators working through SNCA 5'UTR binding (MLPCN); alpha-synuclein 5'UTR reporter, activators screen; activity score, % (tested at 7.5 µM), hits read low; 300,000 compounds, 7.1% hits; AID 1814; in the data active = activity score below about -60%
An asterisk follows results filed as active. These entries were drawn from the full list.

What do the screens show for `CCN(CC)c1ccc(/C=N/NC(=O)OC(C)(C)C)cc1`?
aSyn UTR act: -153*

Results for CC(C)(C)n1cnc2cc(NC(=O)c3cccs3)ccc21 ?
aSyn UTR act: -134*

Results for O=C(O)c1ccc(NC(=S)NC2CCCCC2)cc1 ?
aSyn UTR act: -65*

Results for CC(C)CN=c1cc(-c2ccccc2)oc2ccc(Cl)cc12 ?
aSyn UTR act: -123*

Results for CS(=O)(=O)N1CCc2cc(C(=O)Nc3ccc(Cl)cc3)ccc21 ?
aSyn UTR act: -138*

How did O=[N+]([O-])c1ccc2c(c1)nc1n2CCN(c2ccccc2)C1 do in these assays?
aSyn UTR act: -125*

Results for O=C(O)c1ccc(N/N=C/c2cn(Cc3ccccc3F)c3ccccc23)cc1 ?
aSyn UTR act: -65*

What do the screens show for `Cc1csc(NC(=O)c2ccc3c(=O)n4c(nc3c2)CCCCC4)n1`?
aSyn UTR act: -139*

Results for Cc1cccnc1NC(=O)Nc1cccc(Cl)c1 ?
aSyn UTR act: -186*

What do the screens show for `N/C(=N\c1nc2ccccc2o1)NC(=O)c1ccccc1F`?
aSyn UTR act: -198*

What do the screens show for `Cc1ccc(C(=O)Nc2ccccc2Cl)cc1`?
aSyn UTR act: -129*

Results for COc1ccc(-c2noc(CSc3nnc(CCc4ccccc4)n3-c3ccccc3)n2)cc1OC ?
aSyn UTR act: 52

What do the screens show for `COc1ccnc(CSC(N)=Nc2ccc(F)cc2)c1`?
aSyn UTR act: -111*

What do the screens show for `O=C(Nc1ccc(F)cc1F)c1noc2c1CCC2`?
aSyn UTR act: -169*

How did CCN=c1scc(C)n1/N=C/c1ccsc1 do in these assays?
aSyn UTR act: -226*

What do the screens show for `CCc1ccc(NC(=O)N2CCCCCC2)cc1`?
aSyn UTR act: -124*

How did c1ccc(-c2nnc(N3CCOCC3)nc2-c2ccccc2)cc1 do in these assays?
aSyn UTR act: -73*

What do the screens show for `CCC(C)n1ncn(-c2ccc(N3CCN(c4ccc(OCC5COC(Cn6cncn6)(c6ccc(Cl)cc6Cl)O5)cc4)CC3)cc2)c1=O` (stereo not given)?
aSyn UTR act: 100

Results for CCOC(=O)CN1C(=O)S/C(=C/C=C/c2ccc(N(C)C)cc2)C1=O ?
aSyn UTR act: -165*

How did O=C(Oc1oc(-c2ccco2)nc1C=Nc1ccc(Cl)cc1)c1ccco1 do in these assays?
aSyn UTR act: -170*

Results for C=CCC(CC(O)COCCC)C(=O)NNC(=S)Nc1ccccc1 (stereo not given) ?
aSyn UTR act: -113*

What do the screens show for `CC(=O)c1cc(-c2ccccc2)n(CC(=O)NC2CCCC2)c1C`?
aSyn UTR act: -65*

Results for CCc1ccc(NC(=O)COc2ccc3c(c2)OCO3)cc1 ?
aSyn UTR act: -74*

Results for COc1ccc(-c2csc(N(C)C(=O)c3cccs3)n2)cc1 ?
aSyn UTR act: -126*

How did c1ccc(C2Nc3ccccc3-c3nc4ccccc4n32)nc1 (stereo not given) do in these assays?
aSyn UTR act: -74*

What do the screens show for `N#C/C(=N\Nc1ccc(Cl)c(Cl)c1)C(=O)C1CC1`?
aSyn UTR act: -97*

Results for Cn1c(SCc2c(Cl)cccc2Cl)nnc1-c1cccs1 ?
aSyn UTR act: -62*

How did COC(=O)c1ccc(-c2ccc(/C=N/N3C(=O)C4C5C=CC(C6CC56)C4C3=O)o2)cc1 (stereo not given) do in these assays?
aSyn UTR act: -100*

How did CCOC(=O)c1ccc(NC(=O)C2CCCO2)cc1 (stereo not given) do in these assays?
aSyn UTR act: -99*

Results for Cc1cc(C(=O)N/N=C/c2cc(Br)cc(Br)c2OC(=O)c2cccc(F)c2)n[nH]1 ?
aSyn UTR act: 70

How did CCCn1c(O)c(C=Nc2ccccc2)sc1=S do in these assays?
aSyn UTR act: -86*

What do the screens show for `CCN(CC)c1ccc(/C=C(/C#N)c2nc3ccccc3[nH]2)c(OC(C)C)c1`?
aSyn UTR act: -211*

What do the screens show for `CN(C)c1ccc(N=Cc2nc(-c3ccccc3)oc2OC(=O)c2ccccc2)cc1`?
aSyn UTR act: -115*

What do the screens show for `c1coc(CNc2nc(-c3cccs3)cs2)c1`?
aSyn UTR act: 107

What do the screens show for `COc1ccccc1Oc1ccc(NC(=O)c2ccccc2)cc1`?
aSyn UTR act: -91*

What do the screens show for `COc1cccc(-n2cc(-c3ccc(F)cc3)[nH]c2=S)c1`?
aSyn UTR act: -158*

Results for COc1cccc(C(=O)Nc2ccc(NC(=O)C3CC3)cn2)c1 ?
aSyn UTR act: -157*

How did C/C=C/COC(=O)c1[nH]c2c(c1C)C(=O)CC(c1ccco1)C2 (stereo not given) do in these assays?
aSyn UTR act: 67

How did Cn1c(CNc2ccc(Cl)cc2)nc2ccccc21 do in these assays?
aSyn UTR act: -176*

How did CN1Cc2c(N3CCOCC3)nc3sc(C(=O)c4ccc(Br)cc4)c(N)c3c2CC1(C)C do in these assays?
aSyn UTR act: 105

Results for COc1cccc2cc(C(=O)NCc3ccccn3)c(=O)oc12 ?
aSyn UTR act: -164*

What do the screens show for `Clc1ccc(/C=N/NC2=Nc3cccc4cccc2c34)cc1`?
aSyn UTR act: -191*

Results for CC(=O)Nc1ccc2nc(-c3cccn3C)[nH]c2c1 ?
aSyn UTR act: -88*

What do the screens show for `CC(C)(C)c1csc(NC(=O)Nc2ccccc2)n1`?
aSyn UTR act: -141*

How did CC(C)(C)c1ccc(NC(=S)NCc2cccs2)cc1 do in these assays?
aSyn UTR act: -98*

Results for Cc1oc2c(c1C(=O)NCc1cccnc1)C(=O)c1ccccc1C2=O ?
aSyn UTR act: 107

Results for COn1c(-c2ccc(Cl)cc2)nc2ccc(Cl)cc21 ?
aSyn UTR act: -114*

Results for COc1ccc(-n2cc(-c3ccccc3)nc2SC)cc1 ?
aSyn UTR act: -121*

How did Cc1nc2c(C(=O)N3CCCCC3)cnn2c(C)c1Cc1ccccc1F do in these assays?
aSyn UTR act: -117*

How did CCOC(=O)/C(C#N)=C/N=c1ccc(C)cn1C do in these assays?
aSyn UTR act: -88*

How did COc1ccc(Nc2ncnc3sccc23)cc1 do in these assays?
aSyn UTR act: -98*

Results for COc1ccc(OC)c(Cc2nnc(CCC(=O)N3CCN(C4CCCC4)CC3)o2)c1 ?
aSyn UTR act: -74*

Results for S=C(NCc1ccccn1)Nc1ccccc1 ?
aSyn UTR act: -86*

What do the screens show for `CCCCn1cnc2c(cnn2-c2ccc(F)cc2)c1=O`?
aSyn UTR act: -123*

What do the screens show for `Fc1ccc(-c2nc3c(Cl)cc(C(F)(F)F)cn3c2Cl)cc1`?
aSyn UTR act: -111*

Results for O=C(c1ccccc1)c1coc2c1C(=O)c1ccccc1C2=O ?
aSyn UTR act: -80*

What do the screens show for `CC(=O)Nc1sc(N/N=C\c2ccccc2Cl)nc1-c1cccs1`?
aSyn UTR act: -141*

What do the screens show for `Cc1ccc(C(=O)c2oc3ccccc3c2N)cc1`?
aSyn UTR act: -66*

Results for CSc1ccccc1-c1nc(-c2ccncc2)no1 ?
aSyn UTR act: -195*

How did CC(C)Cn1c(/C=N/Nc2nc3ccccc3[nH]2)nc2ccccc21 do in these assays?
aSyn UTR act: -337*

Results for Cc1cc(NC(=O)c2ccc([N+](=O)[O-])cc2Cl)no1 ?
aSyn UTR act: -129*

How did Nc1c(C(=O)c2ccccc2)oc2ccc(Br)cc12 do in these assays?
aSyn UTR act: -256*
